Values without a mark were called inactive. Results filed as inconclusive are left out. Activity calls are given as the source filed them. Unless noted, calls come from the whole dose curve.

The nature of assay [1]: Nuclear factor erythroid 2-related factor 2/antioxidant responsive element (Nrf2/ARE) small molecule agonists: qHTS cell viability counter screen in human keratinocytes (AID 1919968; active = well fitted curve in the direction sought with a large enough effect in the repeat runs; an effect the other way counts as inactive or inconclusive; note: nearly all actives have a fitted effect of over 55% in size; note: potency is the fitted concentration of half-maximal effect). The method, boiled down:
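CellTiter-Fluor fluorescence, read 1 h after reagent, gave viability in the same wells as the ARE-luciferase assay. KeratinoSens cells (1,500/well) had 23 h compound exposure at 37 C/5% CO2 following 5 h plating.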

A short description of assay [2]: Nuclear factor erythroid 2-related factor 2/antioxidant responsive element (Nrf2/ARE) small molecule agonists: luciferase reporter gene qHTS assay in human keratinocytes (AID 1919969). Note: nearly all actives have a fitted effect of over 35% in size. Note: potency is the fitted concentration of half-maximal effect.
In assay [3] the target is Gonadotropin-releasing hormone receptor (Homo sapiens) (UniProt P30968). The assay can be described thus: Human gonadotropin-releasing hormone receptor (GnRHR) small molecule agonists, calcium flux assay in GnRHR-HEK293 cells (AID 1920063). Note: nearly all actives have a fitted effect of over 35% in size. The method, boiled down:
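Agonist mode: compounds at 15 concentrations, in triplicate, went onto calcium dye-loaded GnRHR-HEK293 cells. Intracellular calcium was then followed as 480/540 nm fluorescence at 1 s intervals over 3 min.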

The nature of assay [4]: p53 small molecule agonists, cell-based qHTS assay with human liver microsomes: qHTS cell viability counter screen (AID 1963579). Note: nearly all actives have a fitted effect of over 45% in size. Summed up:
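Metabolically activated exposure: compounds, human liver microsomes and NADPH (0.5 mg/mL final apiece) were added to p53RE-bla cells seeded 5 h earlier, left 16 h at 37 C, and then assessed for viability by CellTiter-Glo luminescence.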

The nature of assay [5]: p53 small molecule agonists, cell-based qHTS assay: qHTS cell viability counter screen (AID 1963581). Note: nearly all actives have a fitted effect of over 45% in size. The method, boiled down:
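Counter screen read by CellTiter-Glo luminescence (ATP content, 30 min at room temperature), run in the same wells as the beta-lactamase reporter read. HCT-116 p53RE-bla cells saw compounds for 16 h at 37 C.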

The target in assay [6] is 5-hydroxytryptamine receptor 2A (Homo sapiens) (UniProt P28223). The assay can be described thus: 5-hydroxytryptamine receptor 2A (HTR2A) small molecule antagonists, cell-based qHTS assay (AID 1963586). Note: nearly all actives have a fitted effect of over 45% in size. The method, boiled down:
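CHO cells stably expressing human HTR2A were plated for 18 h at 37 C, then loaded with calcium dye for 1 h. Compounds were preincubated 5 min at room temperature before DOI (4 nM solution) was added. Kinetic fluorescence was read for 3 min.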

Assay [7] concerns the target Muscarinic acetylcholine receptor M1 (Homo sapiens) (UniProt P11229). The assay can be described thus: Cholinergic receptor muscarinic 1 (CHRM1) small molecule antagonists, cell-based qHTS assay (AID 1963588). Note: nearly all actives have a fitted effect of over 40% in size. Summed up: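 Compounds were tested at 15 concentrations in three independent runs. Dye-loaded CHRM1-CHO cells were exposed 5 min at room temperature before stimulation by acetylcholine added at 50nM. Intracellular calcium was read kinetically on FDSS for 3 min.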

Assay [8] shares this target. Briefly: Cholinergic receptor muscarinic 1 (CHRM1) small molecule agonists, cell-based qHTS assay (AID 1963589). Note: nearly all actives have a fitted effect of over 35% in size. The method, boiled down:
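Agonist-mode calcium-flux screen: compounds at 15 concentrations, three independent runs, were pin-transferred onto dye-loaded human CHRM1-CHO cells. Fluorescence was then recorded kinetically every second over minutes.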

Assay [9] is described as follows: cAMP Responsive Elements (CRE) small molecule agonists, cell-based qHTS assay (AID 1963590). Summed up:
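Agonist mode: compound added to CRE-bla HEK 293T cells (2,000/well, 18 h after plating) for 3 h at 37 C/5% CO2. Reporter activity detected via FRET beta-lactamase substrate, 2 h room-temperature loading.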

Assay [10] is described as follows: cAMP Responsive Elements (CRE) small molecule antagonists, cell-based qHTS assay (AID 1963591; active = well fitted inhibition curve with a large enough effect in the signal ratio in the repeat runs, not every such curve was filed as active; the % refers to the signal ratio). Summed up:
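Antagonist mode: compounds are added alongside the adenylyl cyclase activator NKH477 (0.25 uM final) to CRE-bla HEK293T cells for 3 h. LiveBLAzer FRET substrate, 2 h at room temperature, reports bla expression.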

Assay [11] has as its target Beta-2 adrenergic receptor (Homo sapiens) (UniProt P07550). Briefly: Adrenergic beta2 receptor (ADRB2) small molecule antagonists, cell-based qHTS assay (AID 1963592). Note: series mostly up to about 92 µM; nearly all actives have a fitted effect of over 50% in size. The method, boiled down:
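Assay format: CHO-ADRB2 cells, 18-20hr seeding at 37C/5% CO2, then compound plus 1nM isoproterenol agonist mix for 0.5hr RT. Homogeneous time-resolved fluorescence cAMP detection after 1hr, expressed as 665/615 nm ratio.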

Assay [12] has the same target. Briefly: Adrenergic beta2 receptor (ADRB2) small molecule agonists, cell-based qHTS assay (AID 1963593).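 Note: CHO cells stably overexpressing human ADRB2.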 Summed up:
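CHO cells stably over-expressing ADRB2 were plated overnight at 37C, then dosed with compounds plus a stimulation mix containing 100uM IBMX and 25uM Ro-20-1724 for 0.5hr at room temperature. cAMP was measured by HTRF competition, 1hr.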

In assay [13] the target is D(2) dopamine receptor (Homo sapiens) (UniProt P14416). The assay can be described thus: Dopamine D2 receptor (DRD2) small molecule agonists, cell-based qHTS assay (AID 1963594). Note: nearly all actives have a fitted effect of over 35% in size. The method, boiled down: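 HEK293 cells stably expressing human DRD2, pre-treated with PDE inhibitor Ro20-1724 (0.1 mM final) and compound 10 min at room temperature, then stimulated with NKH477 (200nM […]) for 30 min. cAMP read by HTRF (665/620 nm).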
Chain of D(2) dopamine receptor (Homo sapiens) (P14416 whole entry, looked up): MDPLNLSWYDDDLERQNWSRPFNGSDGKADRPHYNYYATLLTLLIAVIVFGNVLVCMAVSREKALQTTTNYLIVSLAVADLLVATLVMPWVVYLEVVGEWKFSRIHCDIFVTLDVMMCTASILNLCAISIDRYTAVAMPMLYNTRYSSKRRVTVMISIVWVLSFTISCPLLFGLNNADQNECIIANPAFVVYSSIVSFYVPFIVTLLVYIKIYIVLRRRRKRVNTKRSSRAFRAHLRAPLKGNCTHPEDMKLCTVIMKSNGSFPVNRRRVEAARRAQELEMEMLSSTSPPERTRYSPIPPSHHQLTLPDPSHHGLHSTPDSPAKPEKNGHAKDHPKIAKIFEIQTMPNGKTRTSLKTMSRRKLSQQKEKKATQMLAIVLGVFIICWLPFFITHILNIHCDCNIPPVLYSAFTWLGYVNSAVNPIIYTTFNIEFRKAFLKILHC

Assay [14] shares this target. Briefly: Dopamine D2 receptor (DRD2) small molecule antagonists, cell-based qHTS assay (AID 1963595; active = well fitted inhibition curve with a large enough effect in the signal ratio in the repeat runs, with a control signal flat; the % refers to the signal ratio). Summed up: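 DRD2-HEK293; 0.1 mM Ro20-1724; cpd 10 min RT; NKH477 200 nM + quinpirole 12 nM, 30 min RT; HTRF cAMP (cAMP-d2/anti-cAMP cryptate), 665/620 nm ratio after 1 h.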
Assay [15] is described as follows: p53 small molecule agonists, cell-based qHTS assay with rat liver microsomes (AID 1963578). The method, boiled down:
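Agonist mode in p53RE-bla reporter cells, with compounds co-incubated 16 h at 37 C alongside 0.5 mg/mL rat liver microsomes and 0.5 mg/mL NADPH (final), followed by a 2 h LiveBLAzer detection step.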

Assay [16] is described as follows: p53 small molecule agonists, cell-based qHTS assay with rat liver microsomes: qHTS cell viability counter screen (AID 1963580). Note: nearly all actives have a fitted effect of over 45% in size. Note: potency is the fitted concentration of half-maximal effect. Summed up: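 After the beta-lactamase ratio was read, CellTiter-Glo was added to the same wells and luminescence measured at 30 min; cells had been treated 16 h at 37 C with compounds, rat liver microsomes and NADPH (0.5 mg/mL final each).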

Assay [17] can be described thus: p53 small molecule agonists, cell-based qHTS assay (AID 1963582; active = well fitted activation curve with a large enough effect in the signal ratio in the repeat runs, not every such curve was filed as active; the % refers to the signal ratio; note: potency is the fitted concentration of half-maximal effect). Summed up:
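Read-out is beta-lactamase FRET fluorescence after 2 h at room temperature with LiveBLAzer B/G substrate. p53 response element-bla cells were treated 16 h at 37 C with compounds in DMSO, added 5 h after seeding.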

Assay [18] addresses 5-hydroxytryptamine receptor 2A (Homo sapiens) (UniProt P28223). The assay can be described thus: 5-hydroxytryptamine receptor 2A (HTR2A) small molecule agonists, cell-based qHTS assay (AID 1963587). Note: nearly all actives have a fitted effect of over 30% in size. Note: potency is the fitted concentration of half-maximal effect. Summed up: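 CHO cells stably expressing human HTR2A, plated 18 h, loaded with calcium dye 1 h at 37 C. Agonist mode: compounds added and intracellular calcium fluorescence recorded kinetically for 2 min at 1 sec intervals.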

Assay [19] is described as follows: G protein-coupled receptor (GPCR) small molecule agonists, calcium flux assay: HEK293 wild type cell line counter screen (AID 1920065). The method, boiled down: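 Calcium flux counter screen: compound added in agonist mode at 15 concentrations in triplicate to dye-loaded parental HEK293 cells. Fluorescence (480/540) read kinetically for 3 min; ATP served as positive control.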

The target of assay [20] is KiSS-1 receptor (Homo sapiens) (UniProt Q969F8). The assay can be described thus: Human kisspeptin (KISS1R) small molecule agonists, calcium flux assay in KISS1R-HEK293 cells (AID 1920064; active = well fitted curve in the direction sought with a large enough effect in the repeat runs; an effect the other way counts as inactive or inconclusive). Summed up: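 Agonist mode: intracellular calcium rise tracked at 1 s intervals over 3 min (480/540 nm) immediately after compound addition to dye-loaded KISS1R-HEK293 stable cells. Each compound tested at 15 concentrations in triplicate.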
Chain of KiSS-1 receptor (Homo sapiens) (Q969F8 whole entry, looked up): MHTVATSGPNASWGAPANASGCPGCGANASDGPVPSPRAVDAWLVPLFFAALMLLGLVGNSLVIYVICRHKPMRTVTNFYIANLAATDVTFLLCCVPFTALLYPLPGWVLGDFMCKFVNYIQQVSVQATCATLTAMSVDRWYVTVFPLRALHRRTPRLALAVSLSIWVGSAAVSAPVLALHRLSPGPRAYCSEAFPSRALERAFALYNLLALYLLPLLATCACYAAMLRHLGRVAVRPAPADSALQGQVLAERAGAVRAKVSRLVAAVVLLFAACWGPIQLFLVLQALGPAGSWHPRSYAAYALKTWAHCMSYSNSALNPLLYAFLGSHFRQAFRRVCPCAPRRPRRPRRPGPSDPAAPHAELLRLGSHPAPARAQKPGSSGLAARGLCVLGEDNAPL
% is set by controls: 0 for no effect and ±100 for the full control effect.

Chain of Beta-2 adrenergic receptor (Homo sapiens) (P07550 whole entry, looked up): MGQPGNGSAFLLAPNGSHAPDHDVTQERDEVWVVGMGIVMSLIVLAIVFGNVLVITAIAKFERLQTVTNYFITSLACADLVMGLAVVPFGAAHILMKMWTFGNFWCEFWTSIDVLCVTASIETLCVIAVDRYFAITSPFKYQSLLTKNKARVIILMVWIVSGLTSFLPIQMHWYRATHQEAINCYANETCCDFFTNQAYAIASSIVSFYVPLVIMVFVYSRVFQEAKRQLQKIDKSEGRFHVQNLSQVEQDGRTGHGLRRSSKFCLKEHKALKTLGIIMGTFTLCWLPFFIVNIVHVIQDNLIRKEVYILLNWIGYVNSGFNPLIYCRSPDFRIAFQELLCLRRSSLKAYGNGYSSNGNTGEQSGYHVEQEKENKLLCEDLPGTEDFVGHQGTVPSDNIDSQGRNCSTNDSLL
Chain of Gonadotropin-releasing hormone receptor (Homo sapiens) (P30968 whole entry, looked up): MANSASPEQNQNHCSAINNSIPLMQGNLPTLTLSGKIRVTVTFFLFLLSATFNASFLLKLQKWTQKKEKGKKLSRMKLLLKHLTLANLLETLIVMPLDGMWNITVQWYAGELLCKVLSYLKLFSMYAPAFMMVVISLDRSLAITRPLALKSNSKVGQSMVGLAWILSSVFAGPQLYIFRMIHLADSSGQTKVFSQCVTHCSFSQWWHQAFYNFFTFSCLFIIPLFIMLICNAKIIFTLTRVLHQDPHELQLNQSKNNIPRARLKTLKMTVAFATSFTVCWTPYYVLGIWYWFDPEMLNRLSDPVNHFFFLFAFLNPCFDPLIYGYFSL
Chain of 5-hydroxytryptamine receptor 2A (Homo sapiens) (P28223 whole entry, looked up): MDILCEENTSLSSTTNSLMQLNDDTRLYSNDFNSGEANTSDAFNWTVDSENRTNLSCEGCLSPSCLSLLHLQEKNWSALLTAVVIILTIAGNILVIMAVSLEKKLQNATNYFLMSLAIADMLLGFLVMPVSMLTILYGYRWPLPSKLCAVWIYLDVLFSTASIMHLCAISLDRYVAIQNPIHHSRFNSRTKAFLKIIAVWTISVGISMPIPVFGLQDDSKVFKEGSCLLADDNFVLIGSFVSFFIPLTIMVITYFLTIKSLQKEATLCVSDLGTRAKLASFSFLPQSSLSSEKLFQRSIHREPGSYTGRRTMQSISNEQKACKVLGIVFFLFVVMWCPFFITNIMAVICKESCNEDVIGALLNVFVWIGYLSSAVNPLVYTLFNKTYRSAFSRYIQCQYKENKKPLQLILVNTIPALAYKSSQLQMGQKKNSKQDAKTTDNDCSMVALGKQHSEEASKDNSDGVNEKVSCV
Chain of Muscarinic acetylcholine receptor M1 (Homo sapiens) (P11229 whole entry, looked up): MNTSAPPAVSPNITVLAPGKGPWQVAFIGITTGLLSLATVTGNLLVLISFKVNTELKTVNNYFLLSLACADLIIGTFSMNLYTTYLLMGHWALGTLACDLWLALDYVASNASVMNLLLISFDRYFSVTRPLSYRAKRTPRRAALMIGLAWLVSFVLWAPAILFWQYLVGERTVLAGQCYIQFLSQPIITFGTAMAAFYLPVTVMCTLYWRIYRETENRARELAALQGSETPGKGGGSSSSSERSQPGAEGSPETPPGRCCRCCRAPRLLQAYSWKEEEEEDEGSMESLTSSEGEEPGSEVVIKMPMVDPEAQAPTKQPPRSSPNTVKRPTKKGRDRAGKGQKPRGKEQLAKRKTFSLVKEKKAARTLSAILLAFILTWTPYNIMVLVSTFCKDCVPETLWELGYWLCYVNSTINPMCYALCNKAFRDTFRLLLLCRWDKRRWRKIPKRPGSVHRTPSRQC

In the case of `Brc1c2ccccc2c(Br)c2ccccc12`, the activity change, negative = cytotoxicity was 9.04% [at 8.39 µM] in assay [1], 1.01% [at 5.99 µM] in [4] and 12.6% [at 5.99 µM] in assay [5]. Moreover, the activity, positive = activation in assay [2] was -5.36% [at 8.39 µM]. In addition, the activity change in assay [3] was -0.0865% [at 5.22 µM, stronger effect = higher value]. Moreover, the activity, negative = inhibition in [6] is 33.2% [at 5.62 µM]; in assay [7], -2.59% [at 5.58 µM]. The activation in [8] is -0.0159% [at 6.97 µM]; in assay [9], 1.87% [at 8.39 µM]; in assay [12], 3.4% [at 8.39 µM]; in assay [13], 2.55% [at 8.39 µM]. The activity change, negative = inhibition in assay [10] is 2.05% [at 8.39 µM]; in [11], -10.4% [at 8.39 µM]; in [14], -0.559% [at 8.38 µM].

`CN1CCN(C(=O)C2CCCCC2)CC1`: the Potency entry in assay [1], in [2], in assay [3], in assay [15], in assay [4] and in assay [16] was “inactive” each time. Moreover, the Potency result in assay [5], in assay [17], in assay [6], in assay [18], in [7] and in [8] was “inactive” each time. The Potency entry in assay [10], in [11], in assay [12], in [13] and in assay [14] was “inactive” throughout.

On to `CCCC(=O)O[C@]1(C(=O)CO)CC[C@H]2[C@@H]3CCC4=CC(=O)CC[C@]4(C)[C@H]3[C@@H](O)C[C@@]21C`, for which the Potency entry in [1], in assay [2], in assay [3], in [19], in assay [4] and in [16] was “inactive” in each case. Also, the Potency result in [5], in assay [6], in assay [18], in assay [8], in assay [9] and in assay [11] was “inactive” throughout. For the same molecule, the Potency entry in assay [13] and in assay [14] was “inactive” in each case.

As for `CCCCC=O`, the Potency entry in assay [1], in assay [2], in [3], in [19], in assay [16] and in assay [5] was “inactive” throughout. Further, the Potency result in assay [18], in [7], in assay [8], in assay [9], in [10] and in assay [11] was “inactive” in each case. In addition, the Potency result in assay [12], in assay [13] and in [14] was “inactive” in each case.

Take `CCCCCCC(=O)c1ccccc1`: the Potency entry in assay [1], in assay [2], in assay [3], in assay [19], in assay [4] and in assay [16] was “inactive” in each case. The Potency entry in assay [6], in [18], in assay [7], in assay [8], in [10] and in assay [11] was “inactive” in each case. Further, in [12], the Potency result was “inactive”.

In the case of `COc1cccc2c1C(=O)c1c(O)c3c(c(O)c1C2=O)C[C@@](O)(C(=O)CO)C[C@@H]3O[C@H]1C[C@H](N)[C@H](O[C@@H]2CCCCO2)[C@H](C)O1`, the Potency in [1] is 9.44 µM (active); in assay [2], 2.66 µM (active); in assay [16] it was 3.97 µM (active); in [17], 1.78 µM (active); in assay [18], 10.7 µM (active). For the same molecule, the Potency entry in assay [20], in assay [19], in [15], in assay [4], in [5] and in [8] was “inactive” in each case. In addition, the Potency entry in [9] and in assay [11] was “inactive” in each case.

Turning to `CNc1ncnc2nc[nH]c12`, the Potency entry in assay [1], in assay [2], in [3], in [19], in assay [4] and in assay [16] was “inactive” in each case. In addition, the Potency entry in [6], in assay [18], in assay [7], in assay [8], in assay [9] and in assay [10] was “inactive” each time. Also, the Potency result in assay [11], in assay [13] and in [14] was “inactive” each time.

For the origin of these results see PubChem BioAssay (Tox21).
